Assay results published in PubChem BioAssay (NCI).
Where “and” joins values, the source holds several entries; their conditions need not be identical. Equal entries are not always repeated. The panel holds about 83,000 compounds, 20% with a hit somewhere; the sample as a whole holds those more often.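 48-hour exposure, single concentration, 96-well plates; percent growth endpoint where 0 means no net growth. Active: below 10.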 Calls of active or inactive are those of the source.

How the values were obtained:
Test in all cases: NCI-60 one-dose screen, 48 h (100 = growth as untreated, 0 = no growth, -100 = all killed)
BT-549 breast = settings: 10 µM
MDA-MB-435 melanoma = settings: 10 µM
SW-620 colon = settings: 10 µM
MCF7 breast = system: MCF7 breast
HCT-116 colon = settings: 10 µM
HCC-2998 colon = settings: 10 µM
KM12 colon = settings: 10 µM
T-47D breast = settings: 10 µM

SMILES	growth (BT-549 breast)	growth (MDA-MB-435 melanoma)	growth (SW-620 colon)	growth (MCF7 breast; 10 µM)	growth (HCT-116 colon)	growth (HCC-2998 colon)	growth (KM12 colon)	growth (T-47D breast)	growth (MCF7 breast; 100 µM)
CN1CCN(CCCN2c3ccccc3Sc3ccc(C(F)(F)F)cc32)CC1	70.6% (inactive)	27.6% (inactive)	34.3% (inactive)	13.9% (inactive)	36% (inactive)	-6.16% (active)	40.2% (inactive)		
CCN1/C(=C/C=C/C=C/c2sc3ccccc3[n+]2CC)Sc2ccccc21	-42.3% (active)	-76.9% (active)	-31.1% (active)	-44.2% (active)	-25.9% (active)	-88.5% (active)	-88.3% (active)	-32.2% (active)	
CCCCCCCCCCCCCCCCCCOCC(COP(=O)([O-])OCC[N+](C)(C)C)OC (stereo unspecified)	97.1% (inactive)	103% (inactive)	70.1% (inactive)	81.4% (inactive)	65.1% (inactive)		29.7% (inactive)	88% (inactive)	
COc1ccc(CC(=O)c2ccc(O)cc2O)cc1		115% (inactive)	111% (inactive)	108% (inactive)	96.6% (inactive)	107% (inactive)	122% (inactive)	182% (inactive)	
Nc1nc(=S)c2ncn(C3OC(CO)C(O)C3O)c2[nH]1 (stereo unspecified)	126% (inactive) and -1.38% (active)	109% (inactive) and 17.7% (inactive)	107% (inactive) and 35.9% (inactive)	123% (inactive) and 9.98% (active)	107% (inactive) and 17.3% (inactive)	109% (inactive) and 23% (inactive)	104% (inactive) and 19.8% (inactive)	121% (inactive) and 35.2% (inactive)	
CCC(C)(C)c1cc(O)c(C(C)(C)CC)cc1O	10.7% (inactive)	27.7% (inactive)	31.8% (inactive)	18.4% (inactive)	16.6% (inactive)		55.3% (inactive)	60.3% (inactive)	
COC(=O)C1C(O)C(C)C(O)C(C)C=C(C)C2=C3C(=C(C)C(=O)c4c(O)c(c(C)c(OC(C)=O)c43)NC(=O)C(C)=C/C=C\C(C)C(O)C(C)C1O)OCO2 (stereo unspecified)		130% (inactive)	103% (inactive)	103% (inactive)	96% (inactive)	145% (inactive)	103% (inactive)	117% (inactive)	
O=C1C=CC(=CC=C2C=CN(CCCCCCCCCCCO)C=C2)C=C1	-11% (active)	18.9% (inactive)	41.9% (inactive)	8.64% (active)	23.3% (inactive)	57.9% (inactive)	24.2% (inactive)		
CC(C)C1=C(O)C2=C(C(=O)C1=O)C1(C)CCCC(C)(C)C1CC2O (stereo unspecified)									-23.1% (active) and -78.3% (active)
Clc1cc(Cl)c(Cl)nn1	82.8% (inactive)	105% (inactive)	107% (inactive)	86.3% (inactive)	86.2% (inactive)	119% (inactive)	105% (inactive)	79.3% (inactive)	
Cc1cc(O)c(C(C)C)cc1Cl	111% (inactive)	99.2% (inactive)	105% (inactive)	104% (inactive)	98.9% (inactive)	101% (inactive)	112% (inactive)	98.8% (inactive)	
CC(C)(C)CC(C)(C)c1ccc(OCCO)cc1		115% (inactive)	109% (inactive)	137% (inactive)	102% (inactive)	110% (inactive)	99.4% (inactive)	105% (inactive)	
CCCCCCCCCCCC[N+](C)(C)Cc1ccccc1	-21.1% (active)	11.7% (inactive)	45.2% (inactive)	15.1% (inactive)	21.5% (inactive)	17.8% (inactive)	-63.7% (active)	14.2% (inactive)	
CCCC1CCC(=C2C(=O)CCC2=O)O1 (stereo unspecified)	86.3% (inactive) and 106% (inactive)	94.8% (inactive) and 95.4% (inactive)	105% (inactive)	91.9% (inactive) and 118% (inactive)	91.9% (inactive) and 107% (inactive)	104% (inactive) and 99.1% (inactive)	105% (inactive) and 108% (inactive)	87.8% (inactive) and 110% (inactive)	
Clc1ccc(/C=C/c2ccccn2)c(Cl)c1	88.4% (inactive)	104% (inactive)	86% (inactive)	7.59% (active)	77.7% (inactive)	77.9% (inactive)	71.4% (inactive)	47.5% (inactive)	
